Molecules are shown by their SMILES. Hit rate of the full screen: of about 52,000 compounds, about 1,700 (3.3%) were called active. The entries come from a sample that favours actives as a whole. Values without a mark were called inactive. Cut-off read from the data, not from the text of the source: active = survival mostly below about 52% (no sharp cut-off); inactive = mostly above about 56%.

The experiment relates to Wild type. Kind of experiment: S. aureus survival, RN4220 and DeltatarO strains – OD600, teichoic acid synthesis inhibitors, primary screen (AID 463173). As to conditions: S. aureus RN4220 wild type/DeltatarO growth, OD600, 18 h, hits give low values, screened at 18.75 µg/mL (by protocol).
Consider `CCn1cc(C(=O)NCCCN(CC(C)C)CC(C)C)c(=O)c2cc(S(=O)(=O)N3CCc4ccccc4C3)ccc21`, for which the survival was 80%.
As for `COc1cccc(CNC(=O)CCCN2C(=O)CSc3c2c(C)nn3-c2ccccc2)c1`, the figure is 89%; as for `COc1ccc(CCNC(=O)CCCCn2c(=O)c3ccccc3n(Cc3ccc(Cl)cc3)c2=O)cc1OC`, 105%.
As to `Cc1oc(-c2ccc(Cl)cc2)nc1CN1CCCC(C(=O)NCCc2ccc(Cl)cc2)C1` (stereo not given), the survival was 86%.
`O=C(c1cc(-c2cccc(Cl)c2)on1)N1CCN(c2ccccc2)CC1`: the survival was 4% (active).
As for `CCN(CCCNC(=O)Cn1ncc2c([nH]c3ccc(C)cc32)c1=O)Cc1ccccc1`, the figure is 55%; as for `Cc1cccc2nc(Cn3c(=O)n(-c4ccc(Cl)cc4)c(=O)c4c5c(sc43)CCC5)cc(=O)n12`, 121%; as for `CCn1c(=O)c2cc(C(=O)N(C)c3cc(C)ccc3C)sc2c2ccccc21`, 125%.
As for `COc1cccc(OC)c1Cn1nnc2c(=O)[nH]c(C3CCN(C(=O)c4ccccc4)CC3)nc21`, the figure is 76%; as for `COc1ccc(-c2noc(CN(C(=O)COc3cc(C)c(Br)c(C)c3)C(C)C)n2)cc1`, 7% (active); as for `CCOC(=O)C1(C)C=C(Nc2cccc(C)c2)C(=O)N1c1ccccc1` (stereo not given), 51%.
As for `CC1CCN(C(=O)C(C)Sc2nc(-c3ccccc3)cc(C(F)(F)F)n2)CC1` (stereo not given), the figure is -7% (active).
For the compound `CCC(=O)N1CCc2cc(Br)cc(S(=O)(=O)N3CCC(C(=O)Nc4ccc(OC)cc4)CC3)c21`, the survival was 0% (active).
As for `CCOc1cccc(C(=O)N(Cc2ccc(C)o2)C2CCS(=O)(=O)C2)c1` (stereo not given), the figure is 90%; as for `CCOc1ccccc1N(CC)C(=O)Nc1cn(C)c(=O)c2ccccc12`, 78%; as for `Cc1ccc(-n2ncc3c(Nc4ccc(Oc5ccccc5)cc4)ncnc32)cc1`, 74%.
`Cc1csc2nc(-c3cccc(NC(=O)C(C)C)c3)cn12`: the survival is 80%.
As for `Cc1nc2ccn(Cc3cccs3)c(=O)c2cc1C(=O)NCc1ccccc1`, the figure is 73%; as for `COc1ccc(OC)c(CNCc2c(C(=O)O)n(Cc3cccc(F)c3)c3cc(OC)ccc23)c1`, -3% (active).
As for `CCc1ccc(NC(=O)CN2CCSc3ccc(S(=O)(=O)N4CCCC4)cc32)cc1`, the figure is -6% (active).
Consider `O=C(CSc1ncc2c(n1)-c1ccc(Cl)cc1N(Cc1ccccc1)S2(=O)=O)Nc1ccc(F)c(F)c1`, for which the survival is 129%.
As for `CCOC(=O)c1c(NC(=O)COc2ccc(Cl)cc2Cl)sc2c1CCCCC2`, the figure is 76%.
As for `Cc1nn(-c2nc(-c3ccc(F)cc3)cc(C(F)(F)F)n2)c(C)c1Br`, the survival is -2% (active).
As for `CCOc1ccccc1NC(=O)CSC1=Nc2ccccc2C2=NC(CC(=O)NC3CCCCC3)C(=O)N12` (stereo not given), the figure is 81%; as for `Cc1nonc1C(=O)NCC(=O)O`, 91%.
As for `Fc1ccc(-c2nc(-c3cccs3)c(-c3cccs3)[nH]2)cc1`, the figure is 79%.
As for `Cc1cccc(C(=O)Nc2ccccc2OCc2cc(=O)n3c(C)csc3n2)c1`, the figure is 90%; as for `O=C(CCC1N=C2c3ccccc3N=C(SCC(=O)Nc3ccccc3F)N2C1=O)NCc1ccccc1` (stereo not given), 76%; as for `Cc1ccc(CCNC(=O)c2ccc3c(c2)c(C)c(C)n3Cc2ccccc2)cc1`, 125%.
For the compound `Cn1cnc2c(=O)oc3ccc(S(=O)(=O)N4CCN(c5cccc(C(F)(F)F)c5)CC4)cc3c21`, the survival was 120%.
As for `COc1ccc(-n2nc(C(=O)N3CCN(c4ccccc4OC)CC3)c3c4ccccc4n(C)c3c2=O)cc1`, the figure is 80%.
As for `CC(C)Oc1ccc(CNC(=O)c2ccc3c(c2)N(C)C(=O)C2CCCCN32)cc1` (stereo not given), the figure is 10% (active); as for `Cc1ccc(NC(=O)CN2C(=O)C(C)(C)c3ccccc32)cc1`, 77%.
As for `O=c1cc(O)c2ccccc2[nH]1`, the figure is 135%; as for `CN(C)c1ccc(C(CNS(=O)(=O)c2ccc(F)cc2)N2CCCC2)cc1` (stereo not given), 124%; as for `Cc1ccc(C(C(=O)NC2CCCCC2)N(C)Cc2ccccc2)cc1` (stereo not given), -1% (active).
On to `Cc1ccc(NC(c2nnc(-c3ccccc3)o2)c2ccccc2F)c(Cl)c1` (stereo not given), for which the survival was 91%.
On to `O=C(O)C1CCN(C(=O)c2ccc(-c3ccccc3)cc2)CC1`, for which the survival is 116%.
As for `CCCCC1CCC(C(=O)N2CC(=O)Nc3ccc(F)cc3C2c2ccc(F)cc2)CC1` (stereo not given), the survival is 77%.
As for `CCN(CC)CCNC(=O)Cn1ncc2c([nH]c3ccccc32)c1=O`, the figure is 72%.
For the compound `CCOC(=O)c1ccc(N2C(=O)c3n[nH]c(-c4cccs4)c3C2c2ccc(C)cc2)cc1` (stereo not given), the survival was 66%.
As for `CCc1nc2c(cnn2-c2ccc(Cl)cc2)c(=O)n1-c1ccc(OC)c(Cl)c1`, the survival is 78%.
On to `O=c1c2c3c(sc2nnn1Cc1ccc(Br)cc1)CCCC3`, for which the survival was 28%.
As for `O=C(CSc1nnc(-c2ccccc2Cl)o1)N1CCCc2ccccc21`, the figure is 35%; as for `CCOC(=O)c1c(Nc2ccc(C)c(C)c2)nnc(-c2ccccc2)c1-c1ccccc1`, 0% (active).
As for `Cc1cc(C(=O)Nc2ccc(C(C)C)cc2)c2c(C)nn(-c3ccccc3)c2n1`, the figure is 80%; as for `Cc1cc(C)c(Cn2c3ccccc3c3cnn(CC(=O)N4CCCCCC4)c(=O)c32)c(C)c1`, 1% (active).
As for `NC(=O)C1CCCN1S(=O)(=O)c1ccc(F)cc1` (stereo not given), the survival is 110%.
For the compound `Cn1c(=O)c(=O)n(C)c2cc(N3CCOCC3)c(NS(=O)(=O)c3ccc(Cl)cc3)cc21`, the survival was -3% (active).
Regarding `CCn1ccc2cc(S(=O)(=O)N3CCC(C(=O)NCc4ccc(F)cc4)CC3)ccc21`, the survival was 80%.
On to `CCOC(=O)c1c(Oc2ccc(OC)cc2)nnc(-c2ccccc2)c1-c1ccccc1`, for which the survival was 91%.
As for `CCOc1ccccc1CNC(=O)c1ccc(Cn2c(SCc3ccccc3)nc3cccnc32)cc1`, the figure is 69%; as for `COCCc1nn2c(=O)cc(COC(=O)COc3ccccc3C)nc2s1`, 80%.
For `Cc1ccc(NC(=O)N2CCN(c3cc(-c4noc(C)n4)ccc3C)CC2)c(C)c1`, the survival is 72%.
`CC(Sc1nnc(-c2ccccc2)n1N)C(=O)O` (stereo not given): the survival is 109%.
As for `Cc1ccc(CN2c3ccccc3-c3nc(SCC(=O)NCCc4ccccc4)ncc3S2(=O)=O)cc1`, the figure is 14% (active).
As for `Cc1ccc(CN2COc3c(Cl)cc4c(-c5ccccc5)cc(=O)oc4c3C2)cc1`, the figure is 87%.
As for `Cc1ccnc(NC(=O)c2c(C)oc3ncn(CC(C)C)c(=O)c23)c1`, the figure is 69%.
For `O=S(=O)(NCCSc1nnnn1-c1ccccc1)c1ccc(F)cc1`, the survival is 76%.
With `Cc1cccc(Cc2c(C)nc3nc(SCC(=O)NCc4ccccc4)nn3c2C)c1`, the survival was 71%.
As for `CCn1c2ccccc2c2cc(NC(=O)COc3cccc(C)c3)ccc21`, the figure is 34%.
`Cn1cc(S(=O)(=O)c2cccc(Cl)c2)c(=O)c2cc(F)c(N3CCN(c4ccc(F)cc4)CC3)cc21`: the survival was 81%.
Turning to `COc1ccc(C(=O)/C=C/c2cn(CC(O)CN3CCc4ccccc43)c3ccccc23)cc1` (stereo not given), the survival is 63%.
Consider `COc1ccc(NC(=O)CSc2nnc(NC(=O)NC3CCCCC3)s2)cc1OC`, for which the survival was 65%.
For `COc1ccc(N2CCN(c3ncnc4c3nc3n4CCCCC3)CC2)cc1`, the survival was 73%.
As for `CCCOc1ccc(CC2C(=O)Nc3ccc(Br)cc32)cc1` (stereo not given), the survival was -7% (active).
Regarding `CCOC(=O)c1sc2ncn(CC(=O)Nc3ccc(N(C)C)cc3)c(=O)c2c1C`, the survival was 89%.
Consider `CSc1ccc(CCNC(=O)CCc2c(C)nc3ncnn3c2C)cc1`, for which the survival was 71%.
As to `O=C(O)c1ccc(-c2nc3ccccc3[nH]2)cc1`, the survival was 106%.
Regarding `Cc1ccc2nc(CSc3nnc(NC(=O)C(C)C)s3)cc(=O)n2c1`, the survival was -3% (active).
As for `CCOC(=O)c1c(NC(=O)COc2ccc(F)cc2)sc2c1CCC(C)C2` (stereo not given), the survival was 69%.
As for `CC(C)(C)c1ccc(-c2nnc(-c3ccccc3NC(=O)c3ccc(F)cc3F)o2)cc1`, the figure is 144%; as for `CCCS(=O)(=O)NCCc1sc2nc(-c3ccc(F)cc3)nn2c1C`, 60%.
With `Cc1cc(C)cc(-n2cnc3cc(C(=O)NCCc4ccccc4)ccc32)c1`, the survival was 73%.
As for `Cc1nc2ccccc2n1C(C)c1ccccc1` (stereo not given), the figure is 111%.
For `CC(C)CC(=O)n1nc(-c2ccco2)nc1NCc1ccc(Cl)cc1`, the survival is 83%.
As for `Cn1c(CNc2cccc(C(F)(F)F)c2)n[nH]c1=S`, the figure is 111%.
`CC(C)(C)OC(=O)N1CCC2(CC1)C(C#N)=C(N)OC1=C2C(=O)CCC1`: the survival was 104%.
As for `CCCCN(C)CCCNC(=O)c1cc(-c2cccnc2)nc2ccccc12`, the figure is 77%; as for `COc1ccc(-n2c(-c3ccc(C)cc3)cc3c2CC(C)(C)CC3=O)c(OC)c1`, 96%; as for `CCOc1ccc(-c2cc3c(=O)n(CC(=O)Nc4cc(F)ccc4C)ccn3n2)cc1`, 68%.
As for `O=C(Cn1c(=O)n(CC2CCCO2)c(=O)c2ccccc21)Nc1cccc(Cl)c1` (stereo not given), the figure is 82%; as for `COc1ccc(OC)c(Nc2nc3ccccc3nc2-n2nc(C)cc2C)c1`, 10% (active); as for `CNS(=O)(=O)c1cn(CC(=O)N2CCN(c3ccc(C(C)=O)cc3)CC2)cc1S(=O)(=O)NC`, 10% (active).
As for `Clc1cccc(-c2noc3ncnc(NC4CCCCC4)c23)c1`, the figure is 79%; as for `CCN1CCN(c2c(S(=O)(=O)c3ccccc3)cnc3ccc(Cl)cc23)CC1`, 119%.
`COC(=O)c1ccc(NC(=O)NC(C)c2c(-n3cccc3)sc(C)c2C)cc1` (stereo not given): the survival was 89%.
As for `Cc1ccc(-n2ncc3c(NCCC4=CCCCC4)ncnc32)cc1C`, the figure is 131%; as for `Cc1nc2nc(NCc3ccccc3Cl)[nH]n2c(=O)c1Cc1ccccc1`, 86%.
As for `COCCn1c(SCC(=O)Nc2cc(Cl)ccc2OC)nc2c([nH]c3ccccc32)c1=O`, the figure is 132%; as for `CCc1ccc(NC(=O)C2CCCN(S(=O)(=O)c3ccc(F)cc3)C2)cc1` (stereo not given), 75%.
For `Cc1nn(-c2ccccc2)c2sc(C(=O)Nc3cccc(O)c3)cc12`, the survival was 43%.
As for `CS(=O)(=O)c1oc(-c2ccc(F)cc2)nc1S(=O)(=O)c1ccc(Cl)cc1`, the survival was -1% (active).
On to `CC(C)c1ccc2occ(CC(=O)Nc3ccccc3Cl)c2c1`, for which the survival was 81%.
As for `COC(=O)c1ccc(NC(=O)C(=O)NCCc2csc3nc(-c4ccccc4F)nn23)cc1`, the figure is 60%.

(Values after PubChem BioAssay AID463173 (ICCB-Longwood Screening Facility, Harvard Medical School, 2010).)
